Molecules are shown by their SMILES. Values joined by “and” are separate entries in the source; they are usually repeats but may differ in a detail not shown here. Equal values may be shown once. Where a name gives a salt, the structure may show the parent alone. ± gives the standard deviation of the averaged measurements.

In the first experiment the test system is Molm13. The experiment in a line: cell viability relative to DMSO control (bortezomib = 0%); higher = less growth inhibition. The note with it: 10 nM; 72 h. In outline:
(§1)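 Each plate's values were converted to percentages by linear regression, taking DMSO-treated cells as 100% and positive-control-treated cells as 0%. These plates were 384-well plates of 679 approved and investigational compounds at a single 10 nM dose, onto which acute myeloid leukemia cells were dispensed at 1000 cells per well in 50 µL for 72 h, in duplicate. Cell viability came from CellTiter-Glo luminescence on an EnVision reader.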
As for `O=c1cc(-c2cccc3c2Sc2ccccc2S3)oc(N2CCOCC2)c1`, the cell viability turned out to be 104 ± 4.7%.
Regarding `C#Cc1cccc(Nc2ncnc3cc4c(cc23)OCCOCCOCCO4)c1` [Icotinib Hydrochloride], the cell viability was found to be 100 ± 4.9%.
Regarding `CC1(C)C=Cc2c(ccc3c2OC[C@@H](c2ccc(O)cc2O)C3)O1` [Glabridin], the cell viability stood at 100 ± 12%.
Regarding `Cn1cc(C2=C(c3cn(CCCSC(=N)N)c4ccccc34)C(=O)NC2=O)c2ccccc21` [Ro 31-8220 Mesylate], the cell viability came out at 108 ± 2.3%.
Same read-out and setting: with `Brc1c(Br)c(Br)c2n[nH]nc2c1Br` the figure was 113 ± 13%; with `CNc1nc(Nc2cnn([C@H]3CCN(C4COC4)C[C@@H]3F)c2Cl)ncc1C(F)(F)F`, 99.6 ± 15%; with `CCCCCN(CCCOC)C(=O)C(CCC(=O)O)NC(=O)c1ccc(Cl)c(Cl)c1` (stereo not given) [Loxiglumide], 85.9 ± 4.4%.
For the molecule `Nc1ncnc2c1c(I)cn2[C@@H]1O[C@H](CO)[C@@H](O)[C@H]1O` [5-Iodotubercidin], the cell viability was 92.65 ± 0.91%.
With `COc1cc2ncnc(Nc3ccc(Cl)cc3F)c2cc1OC`, the cell viability turned out to be 108 ± 8.2%.
As to `Fc1ccc(-c2nc3n(c2-c2ccncc2)CCS3)cc1`, the cell viability worked out at 102.8 ± 0.71%.
For `O=C(O)CCC(=O)Nc1ccc(Br)cn1` [Bikinin], the cell viability turned out to be 92.5 ± 2.2%.
Still for that read-out and setting: with `O=C1Cc2c([nH]c3ccc(Br)cc23)-c2ccccc2N1` [Kenpaullone] the figure was 88 ± 2.5%; with `CN1CCN(CCCNc2ncc(Cl)c(-c3cc4c(C(=O)NC5CC5)cccc4s3)n2)CC1`, 110 ± 3.6%.
`CS(=O)(=O)c1cccc(CNc2nc(Nc3ccc4c(c3)CCC(=O)N4)ncc2C(F)(F)F)c1`: the cell viability worked out at 98.44 ± 0.67%.
Same read-out and setting: with `CC(C)n1nc(-c2ccc3oc(N)nc3c2)c2c(N)ncnc21` the figure was 89.4 ± 12%.
Same read-out and setting: with `CN(C)Cc1cccc(N/C(=C2\C(=O)Nc3cc(C(N)=O)ccc32)c2ccccc2)c1` the figure was 114 ± 4.6%; with `Cc1ccc(C(=O)Nc2ccc(CN3CCN(C)CC3)c(C(F)(F)F)c2)cc1C#Cc1cnc2[nH]ncc2c1` [GZD824 Dimesylate], 4.07 ± 5.9%; with `Cc1[nH]c(/C=C2\C(=O)Nc3ccc(S(=O)(=O)N(C)c4cccc(Cl)c4)cc32)c(C)c1C(=O)N1CCN(C)CC1`, 104 ± 22%.
Turning to `Cn1cnc(N)c2ncnc1-2` [3-Methyladenine], the cell viability turned out to be 119 ± 7.3%.
As for `CCCC(CCC)C(=O)O` [Valproic Acid (sodium salt)], the cell viability was 100 ± 10%.
On to `CC1(C)CNc2cc(NC(=O)c3cccnc3NCc3ccncc3)ccc21` [Motesanib Diphosphate (AMG-706)], for which the cell viability came to 89.2 ± 9.9%.
Regarding `CCc1cc2c(cc1N1CCC(N3CCOCC3)CC1)C(C)(C)c1[nH]c3cc(C#N)ccc3c1C2=O` [Alectinib], the cell viability is 102 ± 7.8%.
For the molecule `Nc1ccc(C(=O)Nc2cccc(-c3nc(N4CCOCC4)c4oc5ncccc5c4n3)c2)cn1`, the cell viability is 104% and 101%.
With `N#CC(=C(/N)Sc1ccccc1N)/C(C#N)=C(\N)Sc1ccccc1N`, the cell viability turned out to be 99.3 ± 16%.
`COc1cc2ncnc(Nc3cccc(Cl)c3F)c2cc1OC(=O)N1CCN(C)C[C@H]1C`: the cell viability amounted to 110 ± 8.6%.
For the molecule `CO[C@@H]1[C@H](N(C)C(=O)c2ccccc2)C[C@H]2O[C@]1(C)n1c3ccccc3c3c4c(c5c6ccccc6n2c5c31)C(=O)NC4` [PKC-412(Midostaurin)], the cell viability amounted to 95.04 ± 0.94%.
With `CN1CCN(S(=O)(=O)c2ccc(-c3cnc(N)c(C(=O)Nc4cccnc4)n3)cc2)CC1`, the cell viability came to 95.5 ± 17%.
As for `O=C(NCCCNc1nc(Nc2cccc(CN3CCOCC3)c2)ncc1C1CC1)C1CCC1`, the cell viability worked out at 86.2 ± 18%.
In the case of `COc1ccc(CNc2nc(N(CCO)CCO)nc3c2ncn3C(C)C)cc1`, the cell viability stood at 102 ± 7%.
With `NCCCNc1ccc(Nc2nccc(Nc3cc(C4CC4)[nH]n3)n2)cc1`, the cell viability was found to be 94.71 ± 0.31%.
For `COc1cc2ccc(=O)oc2cc1O` [Scopoletin], the cell viability was determined as 102.2 ± 0.33%.
On the same count and under the same terms, with `COc1cc(OC)c(C=C2C(=O)Nc3ccccc32)c(OC)c1` the figure was 104 ± 6.9%.
For `CCOc1cc(N2CCC(O)CC2)ccc1Nc1ncc2c(n1)N(C)c1ccccc1C(=O)N2C`, the cell viability was found to be 98.8 ± 5.5%.
The same measure, in the same setting: with `COc1cc2nccc(Oc3ccc(NC(=O)C4(C(=O)Nc5ccc(F)cc5)CC4)cc3)c2cc1OC` [XL184(Cabozantinib malate)] the figure was 15 ± 7.9%; with `O=c1oc2c(O)c(O)cc3c(=O)oc4c(O)c(O)cc1c4c23` [Ellagic acid], 92.5 ± 28%.
Turning to `CCN1/C(=C/C(C)=O)Sc2ccc(OC)cc21`, the cell viability was found to be 106 ± 11%.
For the molecule `Cc1cc(C)c(/C=C2\C(=O)Nc3ccccc32)[nH]1` [Semaxanib (SU5416)], the cell viability was 82.4 ± 11%.
Turning to `Nc1ccn([C@@H]2O[C@H](CO)[C@@H](O)C2(F)F)c(=O)n1` [Gemcitabine], the cell viability is -0.99 ± 5.6%.
Take `N#C/C(=C\c1ccc(O)c(O)c1)C(=O)Nc1ccccc1`: the cell viability was 106 ± 6.4%.
For the molecule `O=C1NCCSc2c1sc1ccc(O)cc21`, the cell viability is 92.9 ± 24%.

Another experiment has as its system Mv4-11. The experiment is described as above. Conditions: 10 nM; 72 h. In outline:
as §1
For the molecule `O=c1cc(-c2cccc3c2Sc2ccccc2S3)oc(N2CCOCC2)c1`, the cell viability was found to be 103 ± 28%.
As for `C#Cc1cccc(Nc2ncnc3cc4c(cc23)OCCOCCOCCO4)c1` [Icotinib Hydrochloride], the cell viability worked out at 105 ± 9.2%.
Regarding `CC1(C)C=Cc2c(ccc3c2OC[C@@H](c2ccc(O)cc2O)C3)O1` [Glabridin], the cell viability is 99 ± 1.6%.
On to `Cn1cc(C2=C(c3cn(CCCSC(=N)N)c4ccccc34)C(=O)NC2=O)c2ccccc21` [Ro 31-8220 Mesylate], for which the cell viability stood at 102 ± 4%.
For the molecule `Brc1c(Br)c(Br)c2n[nH]nc2c1Br`, the cell viability turned out to be 97.11 ± 0.32%.
Take `CNc1nc(Nc2cnn([C@H]3CCN(C4COC4)C[C@@H]3F)c2Cl)ncc1C(F)(F)F`: the cell viability came to 106 ± 2.4%.
Same read-out and setting: with `CCCCCN(CCCOC)C(=O)C(CCC(=O)O)NC(=O)c1ccc(Cl)c(Cl)c1` (stereo not given) [Loxiglumide] the figure was 108 ± 3.1%; with `Nc1ncnc2c1c(I)cn2[C@@H]1O[C@H](CO)[C@@H](O)[C@H]1O` [5-Iodotubercidin], 87.1 ± 4.9%.
Still for that read-out and setting: with `COc1cc2ncnc(Nc3ccc(Cl)cc3F)c2cc1OC` the figure was 102 ± 6.2%; with `Fc1ccc(-c2nc3n(c2-c2ccncc2)CCS3)cc1`, 98.2 ± 4.3%.
With `O=C(O)CCC(=O)Nc1ccc(Br)cn1` [Bikinin], the cell viability is 99.9 ± 1.9%.
With `O=C1Cc2c([nH]c3ccc(Br)cc23)-c2ccccc2N1` [Kenpaullone], the cell viability is 111 ± 5.9%.
For the molecule `CN1CCN(CCCNc2ncc(Cl)c(-c3cc4c(C(=O)NC5CC5)cccc4s3)n2)CC1`, the cell viability was found to be 109 ± 13%.
On the same count and under the same terms, with `CS(=O)(=O)c1cccc(CNc2nc(Nc3ccc4c(c3)CCC(=O)N4)ncc2C(F)(F)F)c1` the figure was 101 ± 4.3%; with `CC(C)n1nc(-c2ccc3oc(N)nc3c2)c2c(N)ncnc21`, 86.16 ± 0.51%.
Take `CN(C)Cc1cccc(N/C(=C2\C(=O)Nc3cc(C(N)=O)ccc32)c2ccccc2)c1`: the cell viability was found to be 134 ± 3.4%.
On to `Cc1ccc(C(=O)Nc2ccc(CN3CCN(C)CC3)c(C(F)(F)F)c2)cc1C#Cc1cnc2[nH]ncc2c1` [GZD824 Dimesylate], for which the cell viability is -9.27 ± 10%.
For `Cc1[nH]c(/C=C2\C(=O)Nc3ccc(S(=O)(=O)N(C)c4cccc(Cl)c4)cc32)c(C)c1C(=O)N1CCN(C)CC1`, the cell viability came out at 107 ± 13%.
Regarding `Cn1cnc(N)c2ncnc1-2` [3-Methyladenine], the cell viability worked out at 111.9 ± 1.1%.
With `CCCC(CCC)C(=O)O` [Valproic Acid (sodium salt)], the cell viability came out at 104 ± 10%.
Regarding `CC1(C)CNc2cc(NC(=O)c3cccnc3NCc3ccncc3)ccc21` [Motesanib Diphosphate (AMG-706)], the cell viability worked out at 106 ± 12%.
On the same count and under the same terms, with `CCc1cc2c(cc1N1CCC(N3CCOCC3)CC1)C(C)(C)c1[nH]c3cc(C#N)ccc3c1C2=O` [Alectinib] the figure was 100 ± 2.9%; with `Nc1ccc(C(=O)Nc2cccc(-c3nc(N4CCOCC4)c4oc5ncccc5c4n3)c2)cn1`, 106% and 108%; with `N#CC(=C(/N)Sc1ccccc1N)/C(C#N)=C(\N)Sc1ccccc1N`, 104 ± 7%.
Turning to `COc1cc2ncnc(Nc3cccc(Cl)c3F)c2cc1OC(=O)N1CCN(C)C[C@H]1C`, the cell viability was 99.9 ± 8.6%.
Still for that read-out and setting: with `CO[C@@H]1[C@H](N(C)C(=O)c2ccccc2)C[C@H]2O[C@]1(C)n1c3ccccc3c3c4c(c5c6ccccc6n2c5c31)C(=O)NC4` [PKC-412(Midostaurin)] the figure was 89 ± 22%; with `CN1CCN(S(=O)(=O)c2ccc(-c3cnc(N)c(C(=O)Nc4cccnc4)n3)cc2)CC1`, 100 ± 0.48%.
Turning to `O=C(NCCCNc1nc(Nc2cccc(CN3CCOCC3)c2)ncc1C1CC1)C1CCC1`, the cell viability turned out to be 106 ± 28%.
Consider `COc1ccc(CNc2nc(N(CCO)CCO)nc3c2ncn3C(C)C)cc1`, for which the cell viability turned out to be 104 ± 8.2%.
`NCCCNc1ccc(Nc2nccc(Nc3cc(C4CC4)[nH]n3)n2)cc1`: the cell viability worked out at 110 ± 7.2%.
Consider `COc1cc2ccc(=O)oc2cc1O` [Scopoletin], for which the cell viability came out at 109.9 ± 0.78%.
As for `COc1cc(OC)c(C=C2C(=O)Nc3ccccc32)c(OC)c1`, the cell viability is 100 ± 12%.
`CCOc1cc(N2CCC(O)CC2)ccc1Nc1ncc2c(n1)N(C)c1ccccc1C(=O)N2C`: the cell viability is 98.8 ± 2%.
With `COc1cc2nccc(Oc3ccc(NC(=O)C4(C(=O)Nc5ccc(F)cc5)CC4)cc3)c2cc1OC` [XL184(Cabozantinib malate)], the cell viability is 42 ± 6.5%.
As to `O=c1oc2c(O)c(O)cc3c(=O)oc4c(O)c(O)cc1c4c23` [Ellagic acid], the cell viability was 99.5 ± 11%.
With `CCN1/C(=C/C(C)=O)Sc2ccc(OC)cc21`, the cell viability amounted to 104 ± 6.5%.
Regarding `Cc1cc(C)c(/C=C2\C(=O)Nc3ccccc32)[nH]1` [Semaxanib (SU5416)], the cell viability came to 98 ± 16%.
With `Nc1ccn([C@@H]2O[C@H](CO)[C@@H](O)C2(F)F)c(=O)n1` [Gemcitabine], the cell viability is -5.76 ± 18%.
Still for that read-out and setting: with `N#C/C(=C\c1ccc(O)c(O)c1)C(=O)Nc1ccccc1` the figure was 115 ± 17%.
The same measure, in the same setting: with `O=C1NCCSc2c1sc1ccc(O)cc21` the figure was 103 ± 14%.

The cell viability is a read-out of living cells in per cent, often relative to untreated cells.

For the origin of these results see the supplement of paper PMC8699584.
